Out of some 310,000 compounds screened, about 14,000 (4.5%) showed an effect of 50% or more. Effects have a minus sign here. The sample as a whole holds a higher share of strong results than the screen did.
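Also: peak tail current of the secondary pulse compared with the same well before compound.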

For the assay, the target named is human ether-à-go-go-related gene (hERG) potassium channel (human, UniProt Q12809). Briefly: primary screen, population patch clamp on CHO cells stably expressing hERG; higher = less effect of the substance.
Chain of human ether-à-go-go-related gene (hERG) potassium channel (Q12809 whole entry, looked up): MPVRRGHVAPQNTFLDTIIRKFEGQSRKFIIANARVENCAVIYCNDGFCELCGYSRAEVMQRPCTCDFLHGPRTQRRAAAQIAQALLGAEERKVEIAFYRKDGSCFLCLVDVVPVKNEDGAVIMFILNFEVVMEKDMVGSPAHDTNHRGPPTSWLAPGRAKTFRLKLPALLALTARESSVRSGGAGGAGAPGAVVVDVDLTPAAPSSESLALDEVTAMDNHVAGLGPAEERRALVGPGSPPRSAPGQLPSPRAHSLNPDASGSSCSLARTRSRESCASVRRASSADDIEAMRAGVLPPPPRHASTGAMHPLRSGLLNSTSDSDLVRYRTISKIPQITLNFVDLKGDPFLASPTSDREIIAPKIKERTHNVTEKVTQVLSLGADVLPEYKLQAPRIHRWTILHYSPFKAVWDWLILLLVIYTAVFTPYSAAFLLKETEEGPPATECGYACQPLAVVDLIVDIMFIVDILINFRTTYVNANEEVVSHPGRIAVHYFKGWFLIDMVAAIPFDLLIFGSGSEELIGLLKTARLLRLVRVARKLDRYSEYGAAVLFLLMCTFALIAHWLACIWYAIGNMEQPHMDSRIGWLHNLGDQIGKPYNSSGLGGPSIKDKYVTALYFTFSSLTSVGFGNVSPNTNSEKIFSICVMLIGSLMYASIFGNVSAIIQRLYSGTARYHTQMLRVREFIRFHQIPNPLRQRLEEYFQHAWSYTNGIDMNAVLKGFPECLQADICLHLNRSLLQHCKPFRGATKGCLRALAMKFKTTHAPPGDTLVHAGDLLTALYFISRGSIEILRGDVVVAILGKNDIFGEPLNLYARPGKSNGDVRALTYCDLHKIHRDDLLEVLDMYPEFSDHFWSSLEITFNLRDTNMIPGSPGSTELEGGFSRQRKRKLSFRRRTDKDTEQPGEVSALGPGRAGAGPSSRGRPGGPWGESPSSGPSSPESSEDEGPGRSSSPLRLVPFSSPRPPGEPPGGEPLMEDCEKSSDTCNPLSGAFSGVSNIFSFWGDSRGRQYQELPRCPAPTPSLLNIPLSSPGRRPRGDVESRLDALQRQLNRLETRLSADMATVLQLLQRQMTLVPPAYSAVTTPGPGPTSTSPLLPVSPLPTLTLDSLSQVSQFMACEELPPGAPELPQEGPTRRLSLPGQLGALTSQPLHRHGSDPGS
Turning to `Cc1ccccc1NC(=O)NCCCN1CCN(c2ccccc2)CC1`, the “hERG current change (%, negative = inhibition) at 10uM” value is on record as -50.7%.

As for `Cc1cccc(NC(=O)/C=C/c2ccc3c(c2)OCO3)n1`, the “hERG current change (%, negative = inhibition) at 10uM” value turned out to be 19.1%. Consider `O=C(NCCN1CCOCC1)c1cc(-c2ccc(Br)cc2)on1`, for which the “hERG current change (%, negative = inhibition) at 10uM” value was -22%. Consider `CC12C=CC3(O1)C(C(=O)N1CCCOC13)C2C(=O)O` (stereo not shown), for which the “hERG current change (%, negative = inhibition) at 10uM” value is recorded as -2.54%. As for `CC1CN(c2ccc(C(F)(F)F)cc2[N+](=O)[O-])CCN1S(C)(=O)=O` (stereo not shown), the figure is -56.9%; as for `Cc1cccc(C)c1NC(=S)N1CCCN(C)CC1`, 15.2%; as for `O=C(CSc1cccc[n+]1[O-])Nc1ccc2c(c1)OCO2`, 6.96%. Then `O=C(O)/C=C/c1ccc([N+](=O)[O-])o1`, with 22.2%; and `COCCCNC(=O)CCc1nnc2ccc(N3CCC(C)CC3)nn12`, with 10.9%; and `CN(C)c1c(F)cc(-c2nn[nH]n2)cc1F`, with 12.9%. As for `COc1ccc(S(=O)(=O)Cc2ccc(C(=O)NC3CCC(C)CC3)o2)cc1` (stereo not shown), the figure is -15.8%; as for `Cc1cccc(N(Cc2ccccc2)C(=O)c2cc(S(=O)(=O)N3CCOCC3)ccc2F)c1`, -5.69%. Turning to `OCCC1CN(Cc2ccncc2)CCN1C1CCCC1` (stereo not shown), the “hERG current change (%, negative = inhibition) at 10uM” value is given as -8.58%. In the case of `COc1ccc(CCNC(=O)c2cccs2)cc1`, the “hERG current change (%, negative = inhibition) at 10uM” value is recorded as 10.9%. As for `CNC(=O)COC(=O)c1ccccc1Oc1ccccc1`, the figure is -5.63%; as for `O=C(CN1C(=O)CC(c2ccco2)Sc2ccccc21)NCc1ccc2c(c1)OCO2` (stereo not shown), -37.1%. Regarding `O=C(c1ccco1)N1CCCC(c2nc3c(nnn3Cc3ccccc3)c(=O)[nH]2)C1` (stereo not shown), the “hERG current change (%, negative = inhibition) at 10uM” value worked out at -8.47%.

On to `Cc1cc(C)cc(NC(=O)CSc2nc3nc(C)cc(C)n3n2)c1`, for which the “hERG current change (%, negative = inhibition) at 10uM” value is on record as -50.2%. For `COc1ccc(NC(=O)CC2C(=O)N(c3ccccc3)C(=O)N2CCc2cccs2)cc1` (stereo not shown), the “hERG current change (%, negative = inhibition) at 10uM” value is -32.9%. Then `CCOc1ccc(CNCc2ccccc2Cl)cc1.Cl`, with -55.3%; and `COc1cc(Cl)c(C)cc1Nc1ncccn1`, with 4.73%; and `CCCC(=O)N1CCN(c2ccc(NC(=O)c3cc4ccccc4o3)cc2)CC1`, with -13.4%. As for `Cc1ccc(S(=O)(=O)N(CC(O)CN(C)C)c2ccccc2)cc1.Cl` (stereo not shown), the figure is -65.6%; as for `CC(=O)N1CCCc2cc(S(=O)(=O)N3CCCC(C(=O)N4CCN(c5ccccc5)CC4)C3)ccc21` (stereo not shown), -21.3%. As for `COC(=O)C1=C(C(=O)OC)[C@@H]2N(C)c3ccc(OC)cc3[C@@]23C[C@@H](C(=O)OC)N(C(=O)C2CCC2)C3=N1`, the figure is -50%.

As for `COc1ccc(OC)c(S(=O)(=O)NCC(c2ccc(F)cc2)N2CCN(C)CC2)c1` (stereo not shown), the “hERG current change (%, negative = inhibition) at 10uM” value is listed as -33.8%. On to `NC(=O)C1(N2CCCCC2)CCN(Cc2ccccc2)CC1`, for which the “hERG current change (%, negative = inhibition) at 10uM” value is on record as 2.53%. Then `NC(=O)c1ccc(SCC(=O)OCC(=O)NCC2CCCCC2)c([N+](=O)[O-])c1`, with -5.21%; and `C[C@H](NC(=O)[C@@H]1Cc2ccccc2CN1)C(=O)Nc1ccc2c(c1)OCCO2`, with 3.18%. As for `O=S(=O)(Cc1cc(-c2ccc(Cl)cc2)no1)c1ccccc1`, the figure is 0.608%; as for `CC(C)c1ccc(S(=O)(=O)N2CCN(C(=O)c3ccc(N4CCCC4)c([N+](=O)[O-])c3)CC2)cc1`, -55.1%; as for `C/C(=N\NC(=O)c1ccc(Cl)cc1)c1ccc(Br)s1`, 2.93%. Then `Cc1ccc2c(c1)C1CN(C)CCC1N2Sc1ccccc1[N+](=O)[O-]` (stereo not shown), with -62.8%. Consider `O=[N+]([O-])c1ccc(O)c(/C=N/n2cnc3ccccc32)c1`, for which the “hERG current change (%, negative = inhibition) at 10uM” value worked out at 19.2%. As for `O=C(/C=C/Nc1ccc(S(=O)(=O)Nc2ncccn2)cc1)c1ccc2ccccc2c1`, the figure is 3.84%; as for `O=C(NCc1ccccc1)c1ccc(C2SCC(=O)N2Cc2ccccc2)cc1` (stereo not shown), -12.6%.

For `C=CCN(c1ccccc1C(=O)O)S(=O)(=O)c1ccc(NC(=O)OC)cc1`, the “hERG current change (%, negative = inhibition) at 10uM” value was determined as 4.39%. Consider `O=C(CCc1ccccc1)N1CCN(c2ccccn2)CC1`, for which the “hERG current change (%, negative = inhibition) at 10uM” value is given as -9.9%. As for `CCCN1C(=O)c2cc(C(=O)Nc3ccccc3CC)ccc2C1O` (stereo not shown), the figure is 2.3%. As for `COc1ccc(CCNC(=O)C2CCCN(S(=O)(=O)c3cccc4nonc34)C2)cc1OC` (stereo not shown), the “hERG current change (%, negative = inhibition) at 10uM” value was determined as 10.5%. Turning to `O=C(N/N=C\c1cn[nH]c1-c1ccccc1)c1cccnc1`, the “hERG current change (%, negative = inhibition) at 10uM” value was -1.27%. As for `CCN(CC)C(=S)SCC(=O)Nc1ccc(S(N)(=O)=O)cc1`, the “hERG current change (%, negative = inhibition) at 10uM” value is recorded as 3.17%. In the case of `COc1ccc(N2CCN(C(=O)CSc3nnc4c(C)cc5cc(C)ccc5n34)CC2)cc1`, the “hERG current change (%, negative = inhibition) at 10uM” value is -21.2%. As for `COc1ccccc1N1CCN(CC(=O)NCc2ccc(Cl)cc2)CC1`, the figure is -0.607%. `COc1ccc(OCCN2CCN(C(=O)c3ccc(OC)cc3)CC2)cc1`: the “hERG current change (%, negative = inhibition) at 10uM” value is reported as -87.2%. Take `CCOc1ccc(/C=C2/SC(=S)N(n3c(C)ccc3C)C2=O)cc1`: the “hERG current change (%, negative = inhibition) at 10uM” value came to 8.78%.
